# Data from article PMC5540273 (PLoS ONE, 2017).
# System: EPHA4
# Conditions: concentration: 1 μM, replicates: in singlicate; n = 1
# 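Note: KINOMEscan kinase panel screen.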
row,SMILES,%Inh
1,COc1cc2c(cc1OCCN1CCNCC1)ncc1c3ccc(C#N)cc3[nH]c21,1%
2,CN(c1ccc(NC(=O)Nc2cc(C(F)(F)F)ccc2F)cc1)c1ccnc(Nc2ccc(S(N)(=O)=O)cc2)n1 [GW809893],96.9%
3,COc1ccc(Nc2nccc(N3CCC(NC(=O)Nc4cccc(OC)c4)C3)n2)cc1 (stereo not shown) [GSK1379742],1%
4,COc1cccc(-c2ccc3c(NC(=O)C4CC4)n[nH]c3n2)c1 [SB-710903],20%
5,CNC(=O)c1ccccc1Nc1nc(Nc2ccc(N3CCOCC3)cc2)ncc1Cl.Cl [GSK1576028],29%
6,O=C(NC1CCN(c2ccnc(Nc3ccc(F)cc3)n2)C1)c1cc2ccccc2s1 (stereo not shown) [GSK1379716],16%
7,O=C(Nc1cccc(Oc2ccc3nc(NC(=O)C4CC4)cn3n2)c1)c1ccccc1C(F)(F)F,28%
8,Cl.c1ccc(-c2ccc3c(Nc4ccc5[nH]ncc5c4)ccnc3c2)nc1 [GW440137],2%
9,Cl.Cl.NCC(NC(=O)c1cc(-c2ccccc2)c(-c2ccnc3[nH]ccc23)s1)c1ccccc1 (stereo not shown) [GSK1321561],2%
10,C[C@@H](Oc1cc(-n2cnc3cc(-c4ccnc(NCCS(C)(=O)=O)c4)ccc32)sc1C(N)=O)c1ccccc1Cl [GSK907232],10%
11,O=C(Nc1cccc(-c2nn3ccccc3c2-c2ccnc(Nc3cccc(F)c3)n2)c1)c1c(F)ccc(F)c1Cl [GSK357952],25%
12,Cc1occc1-c1ncc(OC[C@@H](N)Cc2c[nH]c3ccccc23)cc1-c1ccc2[nH]nc(C)c2c1.O=C(O)C(F)(F)F [GSK682037],0%
13,CCc1ccc(-c2ccc3c(c2)-c2c(cnn2C)S(=O)(=O)N3C)cc1,1%
14,O=c1[nH]cc(-c2ccc(N3CCOCC3)cc2)c2sc(-c3cn[nH]c3)cc12 [GSK2276055],0%
15,Cc1cccc(NC(=O)Nc2ccc(Oc3ncnc4ccn(C)c34)cc2)c1,0%
16,CC(C)(C)c1ccc2nccc(Nc3cccc(O)c3)c2c1 [GW856795],18%
17,COc1cc(Nc2nccc(-c3c(-c4cccc(NC(=O)c5c(F)cccc5F)c4)nn4ccccc34)n2)cc(OC)c1OC [GSK323521],0%
18,CCn1c(-c2nonc2N)nc2c(C#CC(C)(C)O)ncc(OCCCCN)c21.O=C(O)C(F)(F)F.O=C(O)C(F)(F)F [GSK507274],8%
19,O=C(Nc1cccc(-c2nn3ncccc3c2-c2ccnc(Nc3ccccc3)n2)c1)c1c(F)cccc1F [GSK198271],0%

row,SMILES,%Inh
1,Cn1cc(-c2ccc3c(c2)CCN3C(=O)Cc2cccc(Cl)c2)c2c(N)ncnc21 [GSK2606590],0%
2,CN1CCN(Cc2cccc(-c3ccc4c(Nc5ccc(Oc6ccccc6)cc5)ccnc4c3)c2)CC1 [GW578342],0%
3,Oc1cc(Nc2ccnc3cc(I)ccc23)ccc1F [GW552771],29%
4,CCCCc1nn2ncccc2c1-c1ccnc(Nc2ccc(N3CCN(C)CC3)cc2)n1 [GW684941],29%
5,O=C(Nc1n[nH]c2cc(-c3ccoc3)ccc12)C1CC1 [SB-738481],5%
6,COc1cccc(C2=C(Nc3ccc(Cl)c(C(=O)O)c3)C(=O)NC2=O)c1 [SB-390769],0%
7,CCS(=O)(=O)c1ccc(OC)c(Nc2nccc(-c3c(-c4cccc(NC(=O)c5c(F)cccc5F)c4)nn4ncccc34)n2)c1 [GSK326180],100%
8,Nc1ncc(-c2cccnc2)c2scc(-c3ccc4c(c3)CCN4C(=O)Cc3ccccc3)c12 [GSK683281],7%
9,Cc1ccc(C(=O)N2CC[C@@H](O)C2)cc1-n1c(C)cc(OCc2ccc(F)cc2F)c(Br)c1=O,0%
10,CC(=O)Nc1nc2cnc(Nc3cc(NC(=O)c4cccc(C5(C#N)CC5)c4Cl)ccc3C)nc2s1,59%
11,COc1cc(Nc2nccc(N3CCC(NC(=O)c4cc5ccccc5s4)C3)n2)cc(OC)c1OC (stereo not shown) [GSK1379760],7%
12,Cc1ccc(C(=O)Nc2ccc(Nc3ccnc4cc(-c5nccs5)ccc34)cc2O)cc1.Cl [GW494702],9%
13,Cc1ccc(C)c(NC(=O)NC2CCN(c3ccnc(Nc4ccc(F)cc4)n3)C2)c1 (stereo not shown) [GSK1379720],0%
14,CN(C)S(=O)(=O)c1cc(-c2ccc3nccc(-c4cccc(S(N)(=O)=O)c4)c3c2)cnc1N [GSK1669921],20%
15,COc1cccc(NC(=O)NC2CCN(c3ccnc(Nc4cc(OC)c(OC)c(OC)c4)n3)C2)c1 (stereo not shown) [GSK1379763],0%
16,Fc1ccc(-c2ncn(C3CCNCC3)c2-c2ccnc(Oc3ccc(-c4ccccc4)cc3)n2)cc1 [SB-245391],19%
17,Cn1cc(-c2[nH]c3cc(NC(=O)[C@H](N)C4CCCCC4)cc4c3c2C=NNC4=O)cn1,11%
18,Cl.Cl.NCC(NCc1ccc(-c2ccnc3[nH]ccc23)s1)c1ccccc1 (stereo not shown) [GSK1321565],0%
